The list is not random: actives were taken first. Their share in the collection is about 1.8%.
FAK inh: FAK kinase inhibitors, primary screen, biochemical. biochemical FAK kinase activity assay. hit rate 0.84% among 97,000. AID 727, 2007. inhibition, %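 (tested at 7 µM)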. Focal adhesion kinase 1 (Homo sapiens), Q05397;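 note: 0% = DMSO and 100% = reference compound high control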
CD11b adhes enh: enhancers of CD11b/CD18 adhesion to fibrinogen, primary screen, K562 cells, luminescence. Integrin beta-2 (Homo sapiens) + Integrin alpha-M (Homo sapiens), P05107+P11215. activation, % at 10 µM. ATPlite luminescence. hit rate 0.07% among 93,000. AID 1499, 2009;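 active = 10 µM primary screen giving 50% or more activity, confirmed by 40% or more on retest at that dose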
Mac1 fbg inh: inhibitors of CD11b/CD18 adhesion to fibrinogen, primary screen, K562 cells, luminescence. Integrin beta-2 (Homo sapiens) + Integrin alpha-M (Homo sapiens), P05107+P11215. hit rate 0.54% among 93,000. ATPlite luminescence; Mn2+ added to activate the integrin. inhibition, % at 10 µM;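 active = primary inhibition of 50% or more at 10 µM, then 40% or more on retest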
Pyk2 oligo antag: antagonists of Pyk2 self-association, primary screen, Q293 cells, FERM NanoBiT luminescence, HTS. AID 1347419, 2020. z-score (the deposit names both 25 µM and 10 µM). Protein-tyrosine kinase 2-beta (Homo sapiens), Q14289. hit rate 0.83% among 99,000. hits give low values;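 active = Z-score of -3 or lower, scaled per plate to the spread of control and sample wells; inactive = z-score above -3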;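 note: negative z-score means lost luminescence so less FERM oligomerization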
Target sequence (Q14289 whole entry, looked up): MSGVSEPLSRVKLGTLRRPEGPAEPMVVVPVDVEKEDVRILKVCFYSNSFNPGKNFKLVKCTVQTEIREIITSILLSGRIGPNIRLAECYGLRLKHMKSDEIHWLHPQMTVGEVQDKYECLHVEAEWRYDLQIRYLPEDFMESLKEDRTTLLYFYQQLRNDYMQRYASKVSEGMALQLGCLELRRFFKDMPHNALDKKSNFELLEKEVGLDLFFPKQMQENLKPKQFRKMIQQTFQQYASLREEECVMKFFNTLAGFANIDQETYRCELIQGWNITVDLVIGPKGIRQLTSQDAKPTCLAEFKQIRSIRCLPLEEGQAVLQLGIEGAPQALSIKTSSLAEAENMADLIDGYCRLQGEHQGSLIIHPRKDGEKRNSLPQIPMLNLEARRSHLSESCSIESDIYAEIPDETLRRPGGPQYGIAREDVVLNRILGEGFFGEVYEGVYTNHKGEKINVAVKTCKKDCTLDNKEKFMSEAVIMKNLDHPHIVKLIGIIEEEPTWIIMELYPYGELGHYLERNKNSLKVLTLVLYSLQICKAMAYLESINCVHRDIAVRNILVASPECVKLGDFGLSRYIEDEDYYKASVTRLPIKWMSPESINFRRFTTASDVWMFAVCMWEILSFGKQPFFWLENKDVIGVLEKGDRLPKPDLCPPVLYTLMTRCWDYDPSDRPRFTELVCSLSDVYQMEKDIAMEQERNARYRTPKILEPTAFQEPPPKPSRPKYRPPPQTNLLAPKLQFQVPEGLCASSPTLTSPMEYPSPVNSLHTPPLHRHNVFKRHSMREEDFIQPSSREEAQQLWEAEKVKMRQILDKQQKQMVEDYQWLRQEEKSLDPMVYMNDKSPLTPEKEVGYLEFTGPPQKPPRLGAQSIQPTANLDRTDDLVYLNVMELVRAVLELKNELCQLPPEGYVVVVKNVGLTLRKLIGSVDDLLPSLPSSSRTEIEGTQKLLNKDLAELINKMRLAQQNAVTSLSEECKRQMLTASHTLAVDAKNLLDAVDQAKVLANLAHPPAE
FAK inh conf: FAK kinase inhibitors, retest, confirmation, biochemical; hit rate 28% among 750; inhibition, % at 7 µM; FAK kinase biochemical inhibition assay; shares compounds with FAK inh
Starred values were filed as active, the others as inactive; / = not tested or not shown. Cut-off read from the data, not from the text of the source, unless noted: active = inhibition above about 19%; inactive = the rest.

SMILES	FAK inh	CD11b adhes enh	Mac1 fbg inh	Pyk2 oligo antag	FAK inh conf
Cc1noc(C)c1CSc1nnc(-c2ccncc2)n1-c1cccc(Cl)c1C	/	2	-13	-1.3	/
CC(C)(C)C(=O)Nc1nc2c(s1)COc1ccccc1-2	45*	3	0	/	30*
COc1ccc(C(=O)OCCNC(=O)c2c(Cl)nc3ccccn23)cc1	3	-1	1	0.02	/
COc1ccc(C(=O)N(Cc2ccccc2)Cc2cc3cc4c(cc3[nH]c2=O)OCCO4)cc1	1	/	/	-2.8	/
O=C(Cc1ccc(S(=O)(=O)N2CCOCC2)s1)Nc1nc2c(s1)CCCC2	23*	13	25	-0.64	4
O=C(N/N=C/c1ccc(O)cc1)c1csc2c1CCCC2	/	-1	3	/	/
CCc1nnc(NC(=O)CSc2nnc(COc3ccccc3)n2-c2ccc(C)cc2)s1	8	3	-6	0.99	/
c1ccc(CNc2ncnc3sc4c(c23)CCC4)nc1	20*	-3	-12	0.11	3
O=c1c2c3c(sc2nc2sc(CN4CCOCC4)cn12)CCCC3	1	-4	-9	0.85	/
Cn1c(CN2CCCCC2)nc2cc(NC(=O)c3ccccc3)ccc21	1	3	-16	1.1	/
Nc1c(N2CCCC2)cc(Cl)c2nonc12	40*	4	-2	-0.07	-1
CCCCSc1nnc(CNC(=O)C23CC4CC(CC(C4)C2)C3)n1Cc1ccccc1	/	-1	0	/	/
CC1CCCN(Cc2c(O)ccc3c(=O)c(-c4nc5ccccc5s4)c(N)oc23)C1 (stereo not drawn)	34*	/	/	-0.75	8
Cc1cc(C)nc(NN2C(=O)/C(=C/c3ccccc3)SC2=S)n1	-7	/	/	-1.8	/
COc1ccc(COc2ccsc2C(=O)Nc2ccc(Cl)c(Cl)c2)cc1	25*	/	/	1.1	7
O=C(C/C=N/OCc1c(Cl)cccc1Cl)c1ccc(Cl)cc1	2	-4	22	1.6	/
CCOc1ccc2nc(SCC#N)c(C#N)cc2c1	20*	-4	-18	0.01	0
Nc1ncnc2oc(-c3ccco3)c(-c3ccco3)c12	54*	-1	3	-0.28	32*
O=C(Cc1ccc(F)cc1)c1ccc(O)cc1O	1	-2	8	-0.64	/
Cc1ccc(C(=O)CSc2ncn[nH]2)cc1	0	-5	-5	0.11	/
c1ccc2c3c([nH]c2c1)-c1[nH]ncc1CC3	42*	0	-8	-0.04	20*
Cc1ccc(NC(=S)N(Cc2ccco2)C2CCN(C(C)C)CC2)cc1	/	-1	11	/	/
CCOc1ccc2[nH]c(=O)c(CN(Cc3nnnn3Cc3ccco3)C3CCCCC3)cc2c1	39*	10	-11	0.48	0
CC1=NN(c2ccc(C(=O)OC(C)C)cc2)C(=O)/C1=C\C=C\c1ccco1	-3	/	/	-0.77	/
COc1ccccc1/C=C1\NC(=S)N(CC2CCCO2)C1=O (stereo not drawn)	-4	-1	-3	-0.98	/
SMILES	FAK inh	CD11b adhes enh	Mac1 fbg inh	Pyk2 oligo antag	FAK inh conf
COCCN1C=C(C(=O)OC)C(c2ccc(OC)c(OC)c2)C(C(=O)OC)=C1	4	1	-19	-0.01	/
CN1CCCc2cc(C=O)ccc21	0	/	/	0.86	/
COc1c2occc2c(OC)c2c(=O)cc(C(F)(F)F)oc12	2	-2	-25	-1.4	/
Cc1cc(NC(=O)CSc2nc(C(C)C)nc3ccccc23)no1	45*	-5	10	1.1	28*
c1nc(N2CCOCC2)c2c3c(sc2n1)CCCC3	28*	-3	-7	-1.5	-1
COc1ccc(-c2oc3ncnc(NCCN4CCOCC4)c3c2-c2ccc(OC)cc2)cc1	21*	-2	2	-1.5	10
COc1ccc2cc3cc(C(=O)Nc4ccc5c(c4)OCCO5)oc3nc2c1	43*	52	-1	0.1	13
CCOC(=O)C(C(=O)N(C)C)c1ncc(C(F)(F)F)cc1Cl (stereo not drawn)	78*	/	/	0.27	-3
CC(=O)NC(c1cccc([N+](=O)[O-])c1)c1c(OC(C)=O)ccc2ccccc12 (stereo not drawn)	2	/	/	-1.9	/
COc1ccc(C2C3=C(Nc4ncnn42)c2ccccc2CC3)cc1OC (stereo not drawn)	2	0	-5	/	/
COc1cc(C2CC(=O)c3cnc(N4CCN(Cc5ccccc5)CC4)nc3C2)cc(OC)c1OC (stereo not drawn)	19*	4	6	-1.9	5
O=C(CNC(=O)c1ccc([N+](=O)[O-])cc1)N/N=C\c1ccc(OC(=O)c2ccccc2)cc1	25*	17	-4	0.56	11
O=[N+]([O-])c1cc(/C=N\Nc2nccs2)ccc1O	91*	45	-14	/	72*
COc1ccccc1/C=C/C=N/NC(=O)CCn1nnc2ccccc21	/	4	-7	/	/
O=C(CCSc1ccccc1)NC(=O)COC(=O)c1ccc(OC(F)F)cc1	/	-2	-8	/	/
Cc1ccc(NCC(=O)Nc2ccc(Br)cc2)cc1F	/	0	14	/	/
c1cc2ccc3ccc(CN4CCOCC4)c4ccc(c1)c2c34	41*	/	/	0.1	41*
Cc1ccc2c(n1)sc1c(-c3ccc(Br)cc3)c(C#N)c(N)nc12	29*	/	/	-1.1	14
Cc1cc2n(c1)CCn1c(C)ccc1-2	23*	93	-16	/	17
N#Cc1cc(C#N)c(N2CCN(c3ccccn3)CC2)nc1N	-2	/	/	-0.65	/
COc1ccc(-c2cc3ccccc3oc2=O)cc1NC(=O)c1ccc(Br)o1	65*	17	-18	-1.2	59*
CCCc1[nH]nc2c1C(c1ccc(O)c(OC)c1)C(C#N)=C(N)O2 (stereo not drawn)	20*	-1	9	0.31	0
COCCNC(=O)C(c1ccc(C)o1)N(C(=O)c1snc(C(N)=O)c1N)c1ccc(C)c(C)c1 (stereo not drawn)	23*	3	7	-0.97	9
Clc1ccc2[nH]c3c(c2c1)CCc1cn[nH]c1-3	20*	4	-4	-1.7	7
Cc1nn(-c2ccccc2)c(Cl)c1C(=O)Nc1nnc(C2CCCCC2)s1	1	/	/	-0.54	/
O=C1CCCc2c1[nH]c1ccccc21	6	-5	-5	0.18	/
O=C(N/N=C/c1cccc(OC(=O)N2CCOCC2)c1)c1cccs1	/	-2	18	/	/
CCn1c(SCC(=O)N2CCc3ccccc32)nnc1-c1ccco1	-4	-2	-4	-0.37	/

Screens from PubChem.
